Data on 57 compounds can be found in PubChem BioAssay AID652017 (The Scripps Research Institute Molecular Screening Center, 2013).

Molecules are shown by their SMILES. Hit rate of the full screen: of about 370,000 compounds, about 3,800 (1%) were called active. No stated cut-off is given here; in the data, active means activation above about 7.8%; inactive means the rest. The full list was thinned out, with actives kept by preference.

The nature of the assay: SMARCA2 (BRM) function activators, primary screen, cell-based, luminescence, high throughput (AID 652017).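 Further: 0% = vehicle wells and 100% = reference activator wells.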 To be noted: MG213 cells, MMTV-luciferase reporter, dexamethasone, overnight; at 9.1 µM; active compounds read high. On the technique in general: Reporter assays use an easily measured gene product as a stand-in for the process of interest.
In the case of `COc1ccc(OC)c2c(N)c(C#N)c(C(F)(F)C(F)(F)F)nc12`, the activation is 1.9% (inactive). To `O=C(NCCCc1ccccc1)C(=O)c1c[nH]c2ccccc12` belongs 7.21% (inactive); to `S=C(NCCC1=CCCCC1)Nc1ccccc1`, 2.03% (inactive); to `O=c1c2c(nc3n1CCCCC3)sc1c(O)cccc12`, 10.3% (active). Regarding `COC(=O)Cc1c(C)c2ccc(OCC(=O)NCc3ccc4c(c3)OCO4)cc2oc1=O`, the activation was 2.31% (inactive). Take `COc1ccccc1CNS(=O)(=O)c1c(C)[nH]c(C)c1C(=O)N1CCCCC1`: the activation is 3.15% (inactive). In the case of `Cc1ccccc1NC(=O)Cn1nnc(-c2ccccc2F)n1`, the activation is 1.3% (inactive).

In the case of `CCOC(=O)N1CCN(C(=O)C[C@@H]2C(=O)N(CCc3ccc(Cl)cc3)C3=CCCC[C@]32C(=O)OCC)CC1`, the activation was -1.86% (inactive).

Take `CCCOc1ccc(Oc2c(Cl)cnn(Cc3cccc4ccccc34)c2=O)cc1`: the activation is -0.93% (inactive). To `CN(C)C(=S)N=c1ssc(=S)n1Cc1ccco1` belongs 8.22% (active); to `Cc1cccc(-n2c(O)c(C=Nc3ccccc3N)c(=O)[nH]c2=O)c1`, 9.92% (active); to `Cc1cc(C)cc(NC(=O)N2CCC(N(C)CCC(C)C)CC2)c1`, -3.63% (inactive).

Turning to `Cn1nccc1/C=N\NC(=O)c1ccc(Cl)cc1`, the activation was -0.88% (inactive).

Regarding `O=C(CSc1nnc(COc2ccccc2)n1Cc1ccco1)c1ccc2ccccc2c1`, the activation is -6.31% (inactive). To `CCOC(=O)c1sc2nc(C)nc(SCC(N)=O)c2c1C` belongs -1.05% (inactive); to `COc1ccc(C(=O)N2CCN(c3ncccn3)CC2)cc1S(=O)(=O)N1CCOCC1`, -2.62% (inactive). To `O=C(NCc1ccco1)C1CCCN(S(=O)(=O)c2ccc(Cl)s2)C1` (configuration not stated) belongs -1.17% (inactive); to `COc1ccc(NC(=O)c2sccc2SCC#N)cc1`, 8.69% (active). To `CCOC(=O)C1=C(c2ccccc2)NC(=O)NC1c1cc(OC)c(OC)cc1OC` (configuration not stated) belongs -1.63% (inactive); to `Cc1ccc(-c2nc(CSCC(=O)NC3CCN(Cc4ccccc4)CC3)c(C)o2)cc1`, -3.96% (inactive); to `CCCCOc1ccc(Cl)cc1CSc1nncn1N`, 1.44% (inactive). As for `Cn1c(=O)n(C)c2cc(S(=O)(=O)Nc3ccc(F)cc3)ccc21`, the activation was -2.88% (inactive).

In the case of `CCS(=O)(=O)c1ccc2oc(SCC(=O)N3c4ccccc4CC3C)nc2c1` (configuration not stated), the activation was 0.08% (inactive). To `CCN(CC)C(=O)CC[C@H]1CC[C@]2(CCCN(Cc3ccc(Cl)cc3)C2)O1` belongs -0.46% (inactive). To `Nc1nc(SCCOc2ccccc2)n[nH]1` belongs -0.38% (inactive); to `COc1ccc(S(=O)(=O)NC(C)C(=O)N2CCCCCC2)cc1` (configuration not stated), 8.03% (active). For `COc1ccc(CCN2C(=O)CC(N3CCC(C(N)=O)CC3)C2=O)cc1OC` (configuration not stated), the activation was -1.41% (inactive). To `Cn1cc(/C=C/C(=O)N2CCCC(C(=O)c3ccc(C(F)(F)F)cc3)C2)cn1` (configuration not stated) belongs 9.62% (active); to `O=C(O)c1ccc(NC(=O)c2ccc(COc3ccc(Cl)cc3)o2)cc1`, -1.89% (inactive).

As for `Cc1nnc(NC(=O)Cn2c(=O)sc3ccccc32)s1`, the activation was 8.41% (active).

As for `CN1CCC(=NNC(=O)c2ccc(N(Cc3ccc(Cl)cc3)S(C)(=O)=O)cc2)CC1`, the activation is -1.44% (inactive).

`O=C(c1c[nH]c2ccccc12)N1CCC(Oc2cccnc2)CC1`: the activation was 3.83% (inactive). With `COc1ccc(C(CNC(=O)c2ccc(NS(=O)(=O)c3ccc(F)c(C)c3)cc2)N(C)C)cc1` (configuration not stated), the activation was -1.05% (inactive).

For `C=CCc1ccc(OCCOc2cccc(/C=N/n3cnnc3)c2)c(OC)c1`, the activation is 2.79% (inactive). To `COc1cccc(NC(=O)CSc2nnc(-c3cccnc3)o2)c1` belongs -0.51% (inactive); to `C=CCN1C(=O)[C@@H](CC(=O)NCC2CCCCC2)[C@]2(C(=O)OC)CCCCC=C12`, -0.86% (inactive); to `Cc1ccc(F)c(NC(=O)CCc2ccccc2)c1`, 11.3% (active). To `CS(=O)(=O)c1ccc(C(=O)NNC(=O)c2cccs2)cc1` belongs -1.1% (inactive); to `Cn1c(=O)c(C(=O)Nc2ncccn2)c(O)c2ccccc21`, 2.91% (inactive). To `O=C(NC1CCCCN(Cc2ccc(Cl)cc2)C1=O)c1ccc(Br)cc1` (configuration not stated) belongs -1.79% (inactive).

In the case of `COc1ccc(OCCCC(=O)NCCc2ccccc2)cc1`, the activation was 17.9% (active).

Turning to `O=C(CCS(=O)(=O)c1ccccc1)Nc1ccc(Cl)c(Cl)c1`, the activation is 1.57% (inactive). To `O=C(CSc1nc2ccccc2s1)N=Nc1c(O)[nH]c2ccccc12` belongs -2.44% (inactive). To `FC(F)(F)c1cccc(Cn2ccc3ccc(-c4ccc5ccn(Cc6ccccc6)c5c4)cc32)c1` belongs -1.65% (inactive); to `CC(C)C[C@H]1CNC(=O)C(=O)N1C[C@H]1CCCN1C[C@H](Cc1ccc(O)cc1)N1C[C@H](CC(C)C)N(CC2CCCCCC2)C(=O)C1=O`, 8.41% (active); to `O=C(CCCCCN1C(=O)C2C3C=CC(C3)C2C1=O)Nc1ccccc1` (configuration not stated), -2.37% (inactive). As for `COC(=O)C1=C(C)N(Cc2ccccc2C(F)(F)F)C(=NCC2CC2)NC1c1cccc(Cl)c1` (configuration not stated), the activation is -1.87% (inactive). To `CCCCNC(=O)C[C@@H]1C(=O)N(CCc2ccc(Cl)cc2)C2=CCCC[C@]21C(=O)OCC` belongs -0.47% (inactive); to `COc1ccccc1CN(C)C(=O)c1cc2ccccc2o1`, -0.29% (inactive). For the compound `COc1cccc(CNC(=O)[C@H]2CCCN2C(=O)[C@H]2CCCN2C(=O)c2ccc(F)cc2)c1`, the activation was -5.59% (inactive).

For `CC1CCCCN1C(=O)CCS(=O)(=O)Cc1ccccc1` (configuration not stated), the activation is -2.25% (inactive).

For the compound `CCOC(=O)[C@]12CCCC3=C1N(CCC3)C(=O)[C@@H](CC(=O)NCC13CC4CC(CC(C4)C1)C3)C2`, the activation is -3% (inactive). `CCC(C)c1ccc(NC(=S)N2CCCC2)cc1` (configuration not stated): the activation was -0.97% (inactive). To `Cc1cccc(OC(C)C(=O)N2CCc3ccccc3C2)c1` (configuration not stated) belongs -2.36% (inactive); to `O=C(C1CCN(S(=O)(=O)c2ccccc2)CC1)N1CCN(C2CCCCC2)CC1`, -4.09% (inactive); to `Cc1ccc(C(=O)NNC(=O)c2cccs2)cc1`, 9.31% (active).

In the case of `COC1=C[C@H](C(=O)NCCNC(C)=O)[C@H](C)[C@@H](c2ccccc2)CC1=O`, the activation is -1.73% (inactive).
